Experimental data as given in PubChem BioAssay AID2284139 (EPA ToxCast).
The source made the active and inactive calls. How the source made its calls: active means hit-call score of the fitted dose curve at least 0.9, where 1 is the maximum; inactive means score below 0.9.

Target: human ZAP70 Tyrosine Kinase, ZAP70 (gene 7535) (UniProt P43403)
Test: ERF_FR_ENZ_hZAP70: Eurofins (ERF) Enzymatic Radiometric [Km ATP] KinaseProfiler LeadHunter Assay for human ZAP70 Tyrosine Kinase
Procedure: ERF_FR_ENZ_hZAP70 is a biochemical, single-readout assay that uses extracted gene-proteins in a cell-free assay. Measurements were taken 0.25 hour after chemical dosing in a 96-well plate. See ZAP70 Human TK Kinase Enzymatic HTRF Assay [Km ATP], Cerep.ERF_FR_ENZ_hZAP70 is an assay component calculated from the ERF_FR_ENZ_hZAP70 assay. It is designed to measure enzyme activity using a type of enzyme reporter as detected by fluorescence intensity with HTRF technology.Data from the assay component ERF_FR_ENZ_hZAP70 was analyzed at the assay endpoint, ERF_FR_ENZ_hZAP70, in the positive analysis fitting direction relative to DMSO as the negative control and baseline of activity. Using a type of enzyme reporter, loss-of-signal activity can be used to understand changes in enzymatic activity as they relate to gene ZAP70. To generalize the intended target to other relatable targets, this assay endpoint is annotated to the kinase intended target family, where the subfamily is protein tyrosine kinase.
ZAP-70 (h) is incubated with 50 mM Tris pH 7.5, 0.1 mM EGTA, 0.1 mM Na3VO4, 0.1% […], 0.1 mg/mL poly(Glu, Tyr) 4:1, 10 mM MnCl2, 10 mM MgAcetate and [gamma-33P]-ATP (specific activity and concentration as required). The reaction is initiated by the addition of the Mg/ATP mix. […]

human ZAP70 Tyrosine Kinase, ZAP70 (gene 7535), sequence (P43403 whole entry, looked up): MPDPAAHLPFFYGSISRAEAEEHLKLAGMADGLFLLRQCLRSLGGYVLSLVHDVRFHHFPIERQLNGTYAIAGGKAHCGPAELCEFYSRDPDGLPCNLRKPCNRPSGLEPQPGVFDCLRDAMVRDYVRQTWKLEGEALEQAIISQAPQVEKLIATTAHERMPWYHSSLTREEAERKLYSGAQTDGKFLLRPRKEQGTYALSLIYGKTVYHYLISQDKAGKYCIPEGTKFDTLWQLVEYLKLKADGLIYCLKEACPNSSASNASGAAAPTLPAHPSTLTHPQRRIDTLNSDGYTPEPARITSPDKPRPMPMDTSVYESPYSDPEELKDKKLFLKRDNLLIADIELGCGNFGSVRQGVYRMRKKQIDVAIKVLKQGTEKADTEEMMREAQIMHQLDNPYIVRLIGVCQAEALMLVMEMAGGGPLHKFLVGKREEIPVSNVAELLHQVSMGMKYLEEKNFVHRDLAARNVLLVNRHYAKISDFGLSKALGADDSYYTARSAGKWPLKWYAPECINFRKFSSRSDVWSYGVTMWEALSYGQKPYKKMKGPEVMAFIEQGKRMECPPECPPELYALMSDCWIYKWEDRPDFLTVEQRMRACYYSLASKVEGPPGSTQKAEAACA

| Compound | outcome |
| --- | --- |
| O=C(/C=C/c1ccc(O)cc1)CC(=O)/C=C/c1ccc(O)cc1 | inactive |
